Screening data (PubChem)
Hits are enriched below; roughly 4.6% of the tested compounds scored in any of these assays.
VACV mCherry inh: qHTS for Stage-Specific Inhibitors of Vaccinia Orthopoxvirus: mCherry Reporter Primary qHTS; AID 720579, 2013; 310,000 compounds, 0.63% hits; Vaccinia virus mCherry reporter infection, fluorescence; Potency, µM (highest dose often 36.5 µM), without a hit: top-dose activity change, negative = inhibition, hits mostly inhibitors; calls by dose curve; tested in A549 cells; further: nearly all actives have a fitted effect of over 35% in size
HCV inh: qHTS Assay for Inhibitors of Hepatitis C Virus (HCV); Huh7.5.1 HCVcc-Cre infection, luciferase reporter, 44 h; Potency, µM (doses to about 41.8 µM), for the others: top-dose activity change, negative = inhibition, actives largely listed as inhibitors; 340,000 compounds, 3.4% hits; active means well fitted inhibition curve with a large enough effect; inconclusive means small, poorly fitted or top-dose-only effect, or another doubt; inactive means no such curve, though single readings can be large or run the other way
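Compounds are dispensed onto cells plated 4 h earlier at 1,000 per well, with HCVcc-Cre virus (about 0.5 moi) added next. Following 44 h of culture, luminescent signal is measured for 15 sec after 15 min with substrate at room temperature.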
Vaccinia Venus: qHTS for Stage-Specific Inhibitors of Vaccinia Orthopoxvirus: Venus Reporter Primary qHTS; Vaccinia virus Venus reporter expression, fluorescence; Potency, µM (series often up to 36.5 µM), for inactives: top-dose activity change, negative = inhibition, actives largely listed as inhibitors; 330,000 compounds, 0.46% hits; AID 720580, 2013; calls by dose curve; tested in A549 cells; further: nearly all actives have a fitted effect of over 30% in size
MARV entry inh: qHTS for inhibitors of binding or entry into cells for Marburg Virus | Marburg virus pseudotyped entry inhibition, cell reporter | Potency, µM (top dose mostly 37.8 µM), inactives show top-dose activity change, negative = inhibition, actives largely listed as inhibitors | 300,000 compounds, 1.8% hits; calls by dose curve; tested in HEK293 cells
Lassa entry inh: qHTS for Inhibitors of binding or entry into cells for Lassa Virus | Lassa virus pseudotype entry inhibition, cell reporter | Potency, µM (highest dose often 37.9 µM), without a hit: at the highest dose activity change, negative = inhibition, usual class: inhibitors | 300,000 compounds, 1.2% hits | AID 540256, 2011; calls by dose curve; tested in HEK293 cells; further: nearly all actives have a fitted effect of over 50% in size
* marks the source's active call; other numbers are inactive results; i = inactive; ? = inconclusive; . = no result shown; ! = repeats disagree; [ ] = remark or other dose. On the % scale 0 is the no-effect control and ±100 the full control effect; potency means the concentration at half of the fitted maximal effect.

SMILES	VACV mCherry inh	HCV inh	Vaccinia Venus	MARV entry inh	Lassa entry inh
CSc1nc(N(CCO)CCO)c2sc3nc(-c4ccco4)c4c(c3c2n1)CCC4	-20%	6.3µM*	?	?	-4%
Cc1c(C(=O)NCC2Cc3cccc(-c4cncnc4)c3O2)c(-c2ccccc2)nn1-c1ccccc1 (configuration not stated)	-14%	.	10%	.	.
CC(=O)N1CCCc2cc(S(=O)(=O)N(C)Cc3ccccc3)ccc21	i	35µM*	-17%	-5%[46.1 µM]	-11%
COc1ccc(-c2c(C(C)=O)c(C)nc3sc4c(=N)n(N)cnc4c23)cc1	7.1µM*	?	13µM*	-16%	?
CCOC(=O)/C(=N/Nc1ccc(C)cc1)S(=O)(=O)c1ccc(Cl)cc1	i	-8%	-3%	?	7%
N#CC1=C(N)Oc2cc(Nc3ccccc3)ccc2C1c1ccncc1 (configuration not stated)	.	?	?	18µM*	?
Cc1cccc(C)c1Nc1oc(-c2ccccc2)nc1C(C)(C)C	.	.	.	2%[14.2 µM]	.
Cc1ccccc1-c1ccccc1CN1[C@@H](C(C)C)COCCS1(=O)=O	i	-1%	-7%	.	8%[46.1 µM]
CC(C)N1C(=O)/C(=C/c2nc3ccccc3c(=O)n2-c2ccccc2)c2ccccc21	-2%	?	-13%	?	10µM*
COc1cccc(/C=N/Nc2ncnc(Cl)c2N)c1O	3.5µM*	5.6µM*	5µM*	2.5µM*	3.7µM*
COc1ccc(NS(=O)(=O)c2ccc3c(c2)CCCN3C(=O)C2CCC2)cc1OC	?	.	-13%	.	?
O=C(NCc1cccnc1)/C(=C/c1ccc(-c2cccc(C(F)(F)F)c2)o1)NC(=O)c1ccccc1	-24%	2%	-23%	?	?
COc1ccc(S(=O)(=O)N2CCc3ccccc32)cc1OC	6%	1%	-28%	?	?
CC(C)(C)c1ccc(C(=O)Nc2sc3c(c2C(=O)O)CCC3)cc1	-7%	-20%	-15%	3.2µM*	?
COC(=O)c1cc2oc3ccccc3c2n1Cc1nc(-c2ccc(Cl)cc2)oc1C	-18%	.	3%	7%[46.1 µM]	.
CCN(CC)c1ccc(/C=N/Nc2nc(C)cc(=O)[nH]2)c(O)c1	0.89µM*	4µM*	?	0.52µM*	0.82µM*
Clc1nccnc1N/N=C/c1ccc(Br)cc1	.	-6%	.	.	.
Cc1ccc(N2C(=O)CSC23C(=O)Nc2ccccc23)cc1F (configuration not stated)	3%	.	0%	.	19%[46.1 µM]
COc1ccc(/C=N/Nc2nccnc2Cl)cc1	-13%	-1%	-7%	?	8.2µM*
CCOc1ccc(CCNC(=O)COC(=O)c2c(C)nn(-c3ccccc3)c2C)cc1OCC	-5%	?	-9%	0%[46.1 µM]	-17%[46.1 µM]
CCC(=O)N1CCc2cc(Br)cc(S(=O)(=O)NC3CCN(Cc4ccccc4)CC3)c21	-10%	?	-16%	?	2.2µM*
CN(C)c1ccc(/C=C\C=C/c2ccnc3ccccc23)cc1	51%	.	18%	.	.
Cc1ccc2nc(-c3cc(-c4ccccc4)no3)cn2c1	i	-2%	-3%	?	0.89µM*
Cc1ccn2cc(-c3cccc(S(=O)(=O)N4CCCC4)c3)nc2c1	i	11µM*	-17%	?	?
Cc1ccc(Oc2c(C(N)=O)cc([N+](=O)[O-])cc2[N+](=O)[O-])cc1	i	3.5µM*	?	?	?
SMILES	VACV mCherry inh	HCV inh	Vaccinia Venus	MARV entry inh	Lassa entry inh
CC(=O)c1ccc2c(c1)N(CCCN1CCC(CCO)CC1)c1ccccc1S2	-24%	3.2µM*	-13%	.	.
CCOC(=O)C1CCCN(Cc2nc(N)nc(Nc3ccc(Cl)cc3)n2)C1 (configuration not stated)	-21%	?	-23%	7.1µM*	-8%
COCc1c(C(=O)N2CCN(C3CCCC3)CC2)cnn1-c1ncc2c(n1)-c1ccccc1CCC2	-22%	.	-1%	.	.
CC(C)OC(=O)c1ccc(NCc2cc(O)ccc2O)cc1	?	3.5µM*	-16%	2µM*	13µM*
O=C(Nc1cccnc1)C12CC3CC(CC(C3)C1)C2	1%	21%	2%	-19%	5%
COC(CNC(=O)C(=O)Nc1ccc2c(c1)N(S(=O)(=O)c1cccs1)CCC2)OC	-10%	?	?	-19%	-22%[46.1 µM]
O=C(COc1nsnc1N1CCOCC1)N/N=C/c1ccccc1O	22µM*	?	?	?	?
Cc1ccc(C)c(N=Nc2nc3ccccc3n2C)c1	-13%	14µM*	-25%	?	?
